The panel holds about 83,000 compounds, 20% with a hit somewhere; the sample as a whole holds those more often.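 Cells were grown in 96-well plates and exposed to the test compound at a single concentration for 48 hours; results are reported as percent growth, with values below 10 considered active.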 A number with no mark means an inactive call. The source made the active and inactive calls.

Among the test systems are HCT-15 colon; HT29 colon; SNB-75 CNS; SNB-19 CNS; U251 CNS; PC-3 prostate; SK-MEL-5 melanoma; UACC-62 melanoma; LOX IMVI melanoma; SK-MEL-28 melanoma; SK-MEL-2 melanoma; EKVX NSCLC; SN12C renal; UO-31 renal; TK-10 renal; ACHN renal; CAKI-1 renal; A498 renal; CCRF-CEM leukemia; MOLT-4 leukemia.
Common to all, as to assay: NCI-60 one-dose screen, 48 h (100 = growth as untreated, 0 = no growth, -100 = all killed)
Common to all, as to details: 10 µM unless noted

With `CN(Cc1ccccc1)c1nc(Cl)c(C2CC(c3ccc4c(c3)OCO4)=NN2c2cc(Cl)cc(Cl)c2)s1` (stereo not given), the growth was 98.7% with HCT-15 colon; 97.8% in the assay on HT29 colon; 78.5% in the assay on SNB-75 CNS; 106% in the assay on SNB-19 CNS; 98.1% in the assay on U251 CNS; 93.5% in the assay with PC-3 prostate. The growth in the assay on SK-MEL-5 melanoma was 97.4%; in the assay on UACC-62 melanoma, 96.6%; in the assay with LOX IMVI melanoma, 96.6%; with SK-MEL-28 melanoma, 99%; in the assay with SK-MEL-2 melanoma, 101%; in the assay on EKVX NSCLC, 95.1%. Besides, the growth with SN12C renal was 99.1%; in the assay on UO-31 renal, 87.5%; in the assay with TK-10 renal, 119%; with ACHN renal, 97%; with CAKI-1 renal it was 84.3%; in the assay on A498 renal, 115%. Also, the growth with CCRF-CEM leukemia is 97.1%; in the assay on MOLT-4 leukemia, 107%.
For `COc1cc(/C=C/C(=O)c2ccc(NC(=O)CSc3nnc(-c4cc(-c5ccccc5)nc5ccccc45)n3-c3ccccc3)cc2)cc(OC)c1OC`, the growth in the assay with HCT-15 colon is 65.9%; in the assay with HT29 colon it was 54.7%; with SNB-75 CNS it was 104%; with SNB-19 CNS it was 95.1%; in the assay on U251 CNS, 94%; with PC-3 prostate, 81.6%. Further, the growth with SK-MEL-5 melanoma was 87%; with UACC-62 melanoma, 71.9%; in the assay on LOX IMVI melanoma, 89.4%; with SK-MEL-28 melanoma it was 101%; with SK-MEL-2 melanoma, 100%; in the assay with EKVX NSCLC, 84.9%. In addition, the growth in the assay with SN12C renal was 83.8%; in the assay with UO-31 renal, 87.7%; in the assay on TK-10 renal it was 109%; in the assay with ACHN renal it was 78.6%; in the assay on CAKI-1 renal it was 72.4%; in the assay with A498 renal, 87.8%. For the same compound, the growth with CCRF-CEM leukemia is 84.2%; in the assay with MOLT-4 leukemia, 52.7%.
Consider `COc1cc2ncnc(Nc3ccc(F)c(Cl)c3)c2cc1OCC(=O)N1CCCCC1`, for which the growth is 86.1% with HCT-15 colon; 77.1% in the assay on HT29 colon; 87.7% in the assay with SNB-75 CNS; 91.8% with SNB-19 CNS; 96.9% with U251 CNS; 84.6% with PC-3 prostate. The growth with SK-MEL-5 melanoma is 90.4%; with UACC-62 melanoma, 91.7%; in the assay with LOX IMVI melanoma it was 87.4%; in the assay on SK-MEL-28 melanoma, 99.2%; in the assay on SK-MEL-2 melanoma, 88.1%; with EKVX NSCLC, 63.5%. The growth was 76.4% with SN12C renal; 43.5% in the assay with UO-31 renal; 23.9% in the assay on TK-10 renal; 32.2% in the assay on ACHN renal; 44.5% in the assay on CAKI-1 renal; 43.5% with A498 renal. The growth is 94.2% in the assay on CCRF-CEM leukemia and 73.8% in the assay with MOLT-4 leukemia.
Consider `FC(F)(F)Sc1ccc(/C=C/c2cc(/C=C/c3ccc(SC(F)(F)F)cc3)n(-c3ccccc3)n2)cc1`, for which the growth in the assay on HCT-15 colon is 100%; in the assay with HT29 colon, 95.3%; in the assay on SNB-75 CNS it was 82%; in the assay on SNB-19 CNS, 92.6%; with U251 CNS, 90.4%; with PC-3 prostate, 84.2%. The growth with SK-MEL-5 melanoma is 98.3%; in the assay on UACC-62 melanoma, 84.5%; in the assay on LOX IMVI melanoma, 97.1%; in the assay on SK-MEL-28 melanoma, 109%; in the assay with SK-MEL-2 melanoma it was 101%; in the assay on EKVX NSCLC, 93.9%. Further, the growth in the assay with SN12C renal is 100%; in the assay with UO-31 renal it was 76.7%; with TK-10 renal, 100%; in the assay on ACHN renal it was 93.9%; in the assay with CAKI-1 renal it was 78.5%; with A498 renal, 86.8%. In addition, the growth was 94.7% with CCRF-CEM leukemia and 95.6% in the assay on MOLT-4 leukemia.
For the compound `COc1ccc(CN2CCc3c(Cl)nc(N)nc3C2=O)c(OC)c1`, the growth was -36.7% [100 µM] (active) in the assay on HCT-15 colon; -4.88% [100 µM] (active) in the assay on HT29 colon; 4.5% [100 µM] (active) in the assay with SNB-75 CNS; 33.9% [100 µM] in the assay on SNB-19 CNS; 4.76% [100 µM] (active) in the assay on U251 CNS; 12% [100 µM] with PC-3 prostate. For the same compound, the growth in the assay with SK-MEL-5 melanoma is -55.7% [100 µM] (active); in the assay with UACC-62 melanoma, -24.5% [100 µM] (active); in the assay with LOX IMVI melanoma, -29.7% [100 µM] (active); with SK-MEL-28 melanoma it was -56.1% [100 µM] (active); with SK-MEL-2 melanoma, -30.2% [100 µM] (active); in the assay on EKVX NSCLC, 5.84% [100 µM] (active). Besides, the growth in the assay on SN12C renal was 17.2% [100 µM]; with UO-31 renal it was 27.9% [100 µM]; in the assay with TK-10 renal, 22.2% [100 µM]; in the assay with ACHN renal it was 32.3% [100 µM]; in the assay on CAKI-1 renal, 23.4% [100 µM]; in the assay with A498 renal it was 35.7% [100 µM]. Also, the growth was 3.61% [100 µM] (active) with CCRF-CEM leukemia and 13% [100 µM] in the assay with MOLT-4 leukemia.
As to `CN(Cc1ccccc1)c1nc(Cl)c(C2CC(c3ccc(F)cc3)=NN2C=O)s1` (stereo not given), the growth was 90.4% in the assay on HCT-15 colon; 95.4% with HT29 colon; 97.3% in the assay on SNB-75 CNS; 98.1% in the assay with SNB-19 CNS; 97.7% in the assay on U251 CNS; 83.6% in the assay with PC-3 prostate. The growth was 90.4% in the assay on SK-MEL-5 melanoma; 79.2% with UACC-62 melanoma; 92.8% with LOX IMVI melanoma; 106% in the assay on SK-MEL-28 melanoma; 116% in the assay with SK-MEL-2 melanoma; 77.9% with EKVX NSCLC. Moreover, the growth was 103% with SN12C renal; 76.7% in the assay on UO-31 renal; 96.2% in the assay on TK-10 renal; 105% in the assay on ACHN renal; 83.8% with CAKI-1 renal; 100% in the assay with A498 renal. Besides, the values for the growth with CCRF-CEM leukemia and with MOLT-4 leukemia were 95.6% and 91.9%, respectively.
With `COc1cc(-c2[nH]ncc2Nc2ccc(Cl)cc2)cc(OC)c1OC`, the growth in the assay with HCT-15 colon was 59.7%; with HT29 colon it was 74.2%; in the assay with SNB-75 CNS, 59.8%; with SNB-19 CNS, 74.2%; in the assay with U251 CNS, 68.9%; in the assay on PC-3 prostate it was 59.9%. Besides, the growth in the assay with SK-MEL-5 melanoma is 43.6%; in the assay with UACC-62 melanoma, 40%; in the assay on LOX IMVI melanoma, 55.8%; in the assay with SK-MEL-28 melanoma it was 82.1%; in the assay with SK-MEL-2 melanoma, 112%; with EKVX NSCLC it was 45.4%. Further, the growth in the assay on SN12C renal is 89.9%; in the assay on UO-31 renal it was 42.9%; with TK-10 renal it was 67.8%; with ACHN renal, 78.9%; in the assay on CAKI-1 renal, -14.8% (active); in the assay on A498 renal, 68.9%. Besides, the growth was 54.9% in the assay on CCRF-CEM leukemia and 50.9% in the assay on MOLT-4 leukemia.

The record behind these values is PubChem BioAssay (NCI).
